Only some compounds are listed: those with a hit (about 2.6% of all), similar ones and a draw of the others.
Cruzain noTriton: qHTS Assay for Promiscuous and Specific Inhibitors of Cruzain (without detergent); Cruzipain (Trypanosoma cruzi), P25779; purified cruzain, Z-FR-AMC fluorescence, no detergent; 2.3% of 200,000 active; Potency, µM, inactives show max response, negative = inhibition, actives largely listed as inhibitors;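 further: plate controls were enzyme without inhibitor for no effect and buffer without enzyme for full effect; nearly all actives have a fitted effect of over 40% in size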
Target sequence (P25779 123-467 limits assumed): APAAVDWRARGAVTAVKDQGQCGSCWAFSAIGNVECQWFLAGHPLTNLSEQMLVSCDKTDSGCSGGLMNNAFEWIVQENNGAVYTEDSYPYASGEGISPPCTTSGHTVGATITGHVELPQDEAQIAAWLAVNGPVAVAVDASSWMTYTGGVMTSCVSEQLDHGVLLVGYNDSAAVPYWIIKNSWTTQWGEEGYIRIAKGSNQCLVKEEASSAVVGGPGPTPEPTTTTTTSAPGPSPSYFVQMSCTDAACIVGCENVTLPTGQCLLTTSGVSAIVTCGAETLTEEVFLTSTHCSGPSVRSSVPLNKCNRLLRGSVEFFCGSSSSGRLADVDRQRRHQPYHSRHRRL
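Purified cruzain at 1.5 nM, pre-incubated 15 min with compound at room temperature in 100 mM sodium acetate pH 5.5, 5 mM DTT, 0.00005% Triton X-100. Reaction started with 2 uM Z-FR-AMC; AMC fluorescence increase over 60 s gives rate.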
Cruzain Triton: qHTS Assay for Promiscuous and Specific Inhibitors of Cruzain (with detergent) | 0.43% of 200,000 active | purified cruzain, Z-FR-AMC fluorescence, 0.01% Triton | Potency, µM, for the others: max response, negative = inhibition, most hits filed as inhibitors | Cruzipain (Trypanosoma cruzi), P25779;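 further: plate controls were neutral wells for no effect and buffer without enzyme for full effect; nearly all actives have a fitted effect of over 40% in size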
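Detergent-containing run (0.01% Triton X-100) in acetate buffer pH 5.5 with 5 mM DTT: enzyme at 1.5 nM final, 15 min compound preincubation at room temperature, then 2 uM Z-FR-AMC substrate. Activity taken as 60 s fluorescence increase at 360/450 nm.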
* marks the source's active call; other numbers are inactive results; ? = inconclusive. The call rests on the fitted dose curve; in most records, active means well fitted curve in the direction sought with a large enough effect; inconclusive means small, poorly fitted or top-dose-only effect, or another doubt; inactive means no such curve, though single readings can be large; an effect the other way counts as inactive or inconclusive. Potency means the concentration at half of the fitted maximal effect.

SMILES	Cruzain noTriton	Cruzain Triton
Cc1ccc(C)c(N2CCN(S(=O)(=O)c3cc(C(=O)Nc4cc(Cl)cc(Cl)c4)ccc3F)CC2)c1	-11.6%	0.5%
Cc1cc(C)cc(NC(=O)C2CCCN(c3nnc(-n4c(C)ccc4C)s3)C2)c1 (configuration not stated)	-2.5%	-4.3%
C/C(=N/N=C1/NC(=O)CC(C(=O)O)S1)c1ccccc1 (configuration not stated)	2.3%	-3.9%
CCc1ccccc1-n1nnc(-c2nsc(NC(=O)c3ccc(C)c(C)c3)n2)c1C	-24.7%	-2.3%
Nc1nc2c(c(=O)[nH]1)N=C(CNc1ccc(C(=O)NC(CCC(=O)O)C(=O)O)cc1)CN2 (configuration not stated)	-2.0%	-2.3%
N#Cc1ccccc1CN1C(=O)c2ccccc2Sc2ccc(C(=O)OCc3ccco3)cc21	25.1µM*	-7.1%
Cc1ccc(N2C(=O)CSC23C(=O)N(Cc2ccccc2F)c2ccccc23)cc1F (configuration not stated)	-5.8%	-8.9%
Cc1ccccc1-c1cncnc1NCCN1CCOCC1	1.9%	5.1%
O=S(=O)(c1ccc(F)cc1)N1CCN(c2nc(-c3ccc(F)cc3)cs2)CC1	10µM*	-0.6%
COc1ccc(C)cc1NC(=O)Cn1c(=O)oc2cc(S(=O)(=O)N3CCCCCC3)ccc21	-3.5%	-3.2%
COc1cccc(/C=C/c2nc(C#N)c(NCCN(C)C)o2)c1	20µM*	25.1µM*
O=C(Nc1nc(-c2cccc(Br)c2)cs1)Oc1ccccc1	?	0.9%
COc1ccc(/C=N/NC(=O)c2ccc(Cn3cc([N+](=O)[O-])cn3)o2)cc1O	-20.5%	-6.1%
Nc1nonc1-c1nc2ccccc2n1CC(=O)N/N=C\c1ccc(-c2ccc(Cl)cc2)o1	3.98µM*	-4.2%
CCOC(=O)c1ccc(NC(=O)CSc2nc(-c3ccc(OC)cc3)cc(C(F)(F)F)c2C#N)cc1	-2.7%	0.1%
C#CCOc1c(Cl)cc(/C=N/NC(N)=S)cc1OCC	0.631µM*	2µM*
Cc1cccc(C(=O)N/N=C/c2ccncc2)c1	3.6%	0.3%
[O-]/C(=C(\C(=S)Nc1cccc2ccccc12)[n+]1ccccc1)c1ccc(Cl)s1	7.94µM*	-13.9%
O=C(Cc1nnc(NC(=O)Nc2ccc(Cl)cc2)s1)NCc1ccccc1	10µM*	1.0%
Cc1cccc(C)c1OCc1nnc(NC(=O)CSc2ccc(Cl)cc2)s1	25.1µM*	0.9%
CC(c1ccccc1)N1CCn2c(nc3cc(NC(=O)c4cccs4)ccc32)C1 (configuration not stated)	31.6µM*	-4.3%
Cc1ccc(NC(=O)CN(CCc2ccccc2)S(=O)(=O)c2ccccc2)c(C)c1	9.0%	-8.5%
O=C(CSc1nc2ccccc2[nH]1)NC1CCCc2ccccc21 (configuration not stated)	1.9%	?
Cc1ccc(-c2c(C(=O)N3CCN(c4cc(Cl)ccc4C)CC3)oc(=O)c3ccccc23)cc1	-9.8%	0.0%
COc1cccc(Cn2c(=O)n(Cc3ccco3)c(=O)c3oc4ccccc4c32)c1	-0.5%	-2.4%
SMILES	Cruzain noTriton	Cruzain Triton
Cc1nn(-c2ccccc2)c2sc(C(=O)Nc3cccc(Cl)c3)cc12	?	-1.0%
Cc1ccc2nc(COc3cccc(NC(=O)COc4ccccc4F)c3)cc(=O)n2c1	-3.4%	3.0%
C/C(=C\C[Si](C)(C)C)CCC=O	?	4.3%
COc1ccc(/C=C/c2nnc(NC(=O)CSc3ccc(Cl)cc3)s2)cc1	10µM*	-1.3%
COc1ccc(S(=O)(=O)N2CCN(c3ccccc3OC)CC2)cc1-c1noc(C)n1	1.7%	-2.0%
CC1CCC/C(=N\NC(=S)Nc2ccccc2)C1 (configuration not stated)	-7.1%	14.1µM*
CN1C(C)(C)CC(=NOC(=O)c2ccccc2)CC1(C)C	1.7%	-0.6%
Cc1ccc(NC(=O)CC2S/C(=N/N=C/C=C/c3ccccc3)NC2=O)cc1Cl (configuration not stated)	5.01µM*	-2.4%
Cc1cc(C(=O)CSc2nnc(N)s2)c(C)n1CCc1ccc(F)cc1	15.8µM*	3.4%
COc1ccc2nc(SCC(=O)NC3CCCc4ccccc43)[nH]c2c1 (configuration not stated)	-27.0%	14.1µM*
CCNc1ccc(C(=O)N/N=C/c2c(C)nn(-c3ccccc3)c2N2CCCC2)cc1[N+](=O)[O-]	5.7%	-9.9%
Cc1c(-c2ccccc2)oc2cc(O)ccc2c1=O	10.0%	4.2%
COc1ccc(C(=O)c2sc3nc(-c4ccc(F)cc4)ccc3c2N)cc1	4.8%	-4.6%
COc1ccc(-c2nnc(SCC(=O)c3ccc(NC(C)=O)cc3)o2)cc1OC	6.8%	-2.3%
Cc1cccc2cc(C#N)c(SCC(=O)NCC3CCCO3)nc12 (configuration not stated)	-16.1%	2.4%
CCCCCCCCNc1nc(Cl)nc(NCc2ccco2)n1	15.8µM*	-2.0%
Cc1ccccc1C(=O)NNc1ncnc2c1cnn2-c1cccc(Cl)c1	-11.9%	1.5%
c1ccc(-c2ccc(Oc3cc(N4CCOCC4)nc(-c4ccccc4)n3)cc2)cc1	10µM*	4.0%
Cc1cc(NC(=O)CSc2nc3ccccc3c(=O)n2C2CCCC2)no1	-0.2%	-1.7%
Cc1cccc(NC(=O)CN2C(=O)S/C(=C\C(=O)Nc3ccc(Cl)cc3)C2=O)c1	12.6µM*	-1.1%
CCCCC[C@H](O)/C=C/C=C\C/C=C\CCCCCCC(=O)O	-0.9%	-1.7%
CC1=NNC(=S)NCCCN2CCN(CCCNC(=S)NN=C(C)C=NNC(=S)NCCCN3CCN(CCCNC(=S)NN=C1)CC3)CC2	-0.9%	-1.7%
O=C(c1noc2c1CCCCC2)N1CCN(c2cccc(C(F)(F)F)c2)CC1	18.9%	-13.7%
COc1cc(OC)cc(C(=O)Oc2ccc(/C=N/Nc3nc4ccccc4s3)cc2OC)c1	12.6µM*	-6.6%
Cn1c(=O)c2c(SCC(=O)N3CCc4ccccc43)nc(-c3ccccc3Cl)nc2n(C)c1=O	-1.8%	4.5%
SMILES	Cruzain noTriton	Cruzain Triton
COc1cccc(NC(=O)/C(C#N)=C\c2cn(Cc3ccc(C)cc3)c3ccccc23)c1	7.94µM*	-2.1%
CCOC(=O)N1CCN(Cc2nc3cc([N+](=O)[O-])ccc3n2C(C)C)CC1	15.6%	-7.2%
O=C(Nc1ncc(Cc2cc(Cl)ccc2Cl)s1)c1ccc([N+](=O)[O-])cc1	12.6µM*	4.4%
Cc1nc(-n2nc(C)c(Cc3ccccc3Cl)c2C)sc1C(=O)N1CCCCC1C (configuration not stated)	-9.3%	-1.4%
O=C(OCC1CCCO1)c1ccc2c(c1)N(Cc1c(F)cccc1Cl)C(=O)c1ccccc1S2(=O)=O (configuration not stated)	-43.0%	-1.4%
O=C(COc1ccccc1)N(Cc1ccccc1)c1nc(-c2ccccc2)cs1	?	5.8%
CCn1c2ccccc2c2cc(NC(=O)COC(=O)c3cccc(S(=O)(=O)NC)c3)ccc21	-26.3%	-2.2%
CCN1CCN(C(=O)c2ccc3c(c2)N(Cc2ccccc2F)C(=O)c2ccccc2S3=O)CC1 (configuration not stated)	9.4%	2.7%
O=C(Nc1ccccc1F)c1ccc(CNS(=O)(=O)c2cccc(C(F)(F)F)c2)cc1	?	3.3%

High-throughput results as filed in PubChem.
